Assay [1] in a line: TOX21_p53_BLA_p3_viability: Viability Assessment in the Tox21 HCT-116 p53 Agonism Beta-lactamase Assay, Phase 3 (AID 2283593).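 Also: cells exposed to compound for 16 h before reading.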 In outline:
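HCT-116 cells (4000/well) rested 5 h at 37C, then got DMSO compounds by pin tool (217-fold dilution) for 16 h at 37C, 5% CO2. After the bla read, CellTiter-Glo was added and luminescence read at 30 min, room temperature.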

Assay [2] in a line: TOX21_p53_BLA_p4_viability: Viability Assessment in the Tox21 HCT-116 p53 Agonism Beta-lactamase Assay, Phase 4 (AID 2283597).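 Also: hits lower the luminescence signal meaning cytotoxicity.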 In outline:
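Cytotoxicity was inferred from loss of CellTiter-Glo luminescence. HCT116 cells had been dosed with compounds after 5 h plating, incubated 16 h at 37C and 5% CO2, and exposed to the CCF4-AM substrate for 2 h.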

Assay [3] has as its target Cellular tumor antigen p53 (Homo sapiens) (UniProt P04637). Kind of assay: TOX21_p53_BLA_p5_ratio: Tox21 HCT-116 p53 Agonism Beta-lactamase Assay, Ratio, Phase 5 (AID 2283599). In short, it runs like this:
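HCT-116 cells carrying a p53-inducible beta-lactamase reporter were seeded at 4000 cells/well and dosed after 5 h with compound in DMSO (217-fold dilution). After 16 h at 37C, CCF4-AM substrate was added for 2 h, and the 460/530 nm emission ratio was scored as gain-of-signal versus DMSO.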

Assay [4] can be described thus: TOX21_p53_BLA_p5_viability: Viability Assessment in the Tox21 HCT-116 p53 Agonism Beta-lactamase Assay, Phase 5 (AID 2283600). In short, it runs like this:
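Luciferase-coupled ATP quantitation of cells treated for 16 h (37C, 5% CO2) with test chemicals delivered in DMSO via a 217-fold dilution; 4000 cells/well; reagent incubated 30 min at room temperature before luminescence reading.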

For assay [5], the target named is Cellular tumor antigen p53 (Homo sapiens) (UniProt P04637). Kind of assay: TOX21_p53_BLA_p4_ratio: Tox21 HCT-116 p53 Agonism Beta-lactamase Assay, Ratio, Phase 4 (AID 2283601). In outline:
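HCT116 cells carrying an inducible beta-lactamase reporter were plated at 4000 cells/well, rested 5 h, then exposed to compounds in DMSO (217-fold dilution) for 16 h at 37C. CCF4-AM substrate was loaded 2 h at room temperature; 460/530 nm emission ratio scored gain-of-signal versus DMSO.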

Assay [6] is described as follows: Tanguay_ZF_120hpf_MORT_legacy: (Legacy) Oregon State University Tanguay Lab 120 Hour Post-fertilization zebrafish Assay for Mortality (AID 2283633).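 As to AC50: fitted as increase in binary mortality versus DMSO negative control.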 In short, it runs like this:
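Dechorionated Tropical 5D wild-type zebrafish embryos, one per well from 6 hpf, were statically exposed at 28C in the dark until 120 hpf (0.64% DMSO final). Mortality was scored as present/absent by brightfield microscopy, fitted positively versus DMSO.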

A short description of assay [7]: Tanguay_ZF_120hpf_YSE_legacy: (Legacy) Oregon State University Tanguay Lab 120 Hour Post-fertilization zebrafish Assay for Yolk Sac Edema (AID 2283634).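 As to AC50: actives raise the incidence of yolk sac edema above the DMSO baseline.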 In outline:
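Tropical 5D wild-type embryos, dechorionated with pronase at 4 hpf, were exposed singly from 6 hpf to 120 hpf under static, sealed, dark conditions at 28C with 0.64% DMSO final. Yolk sac edema was scored present/absent by brightfield microscopy.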

Assay [8] can be described thus: Tanguay_ZF_120hpf_AXIS_legacy: (Legacy) Oregon State University Tanguay Lab 120 Hour Post-fertilization zebrafish Assay for Body Axis Malformation (AID 2283635).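 As to AC50: potency for an increased fraction of larvae scored with body axis malformation.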 In outline:
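Tropical 5D wild-type zebrafish embryos, dechorionated with pronase at 4 hpf, were placed singly in wells at 6 hpf and exposed statically to test chemical (0.64% DMSO final) at 28C until 120 hpf, then scored by brightfield for body axis defects.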

Assay [9] is described as follows: Tanguay_ZF_120hpf_EYE_legacy: (Legacy) Oregon State University Tanguay Lab 120 Hour Post-fertilization zebrafish Assay for Eye Malformation (AID 2283636).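 Also: binary presence or absence of eye malformation scored by brightfield in 120 hpf larvae.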 In short, it runs like this:
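Static waterborne exposure of dechorionated zebrafish embryos (strain Tropical 5D), 6 to 120 hpf, sealed plates at 28C, 0.64% DMSO vehicle. Eye malformation is scored as a binary endpoint, with gain of signal analysed relative to DMSO.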

The target in assay [10] is Cellular tumor antigen p53 (Homo sapiens) (UniProt P04637). As to the kind of experiment: TOX21_p53_BLA_p3_ratio: Tox21 HCT-116 p53 Agonism Beta-lactamase Assay, Ratio, Phase 3 (AID 2283596). In short, it runs like this:
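Cells were seeded at 4000/well, rested 5 h at 37C, then dosed with DMSO compound solutions (217-fold dilution) for 16 h. CCF4-AM substrate was loaded for 2 h at room temperature, and the 460/530 nm emission ratio was fitted for gain of signal versus DMSO.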

“And” between values parts separate entries of the source, which are not always exact repeats. Equal values may be shown once. Records with an inconclusive call do not appear. Some compounds were tested as several samples or in several runs, with calls that do not always agree. The source made the active and inactive calls. The calls were made as follows: active = hit-call score of the fitted dose curve at least 0.9, where 1 is the maximum; inconclusive = response in the unintended direction; inactive = score below 0.9.

Sequence of Cellular tumor antigen p53 (Homo sapiens) (P04637 whole entry, looked up): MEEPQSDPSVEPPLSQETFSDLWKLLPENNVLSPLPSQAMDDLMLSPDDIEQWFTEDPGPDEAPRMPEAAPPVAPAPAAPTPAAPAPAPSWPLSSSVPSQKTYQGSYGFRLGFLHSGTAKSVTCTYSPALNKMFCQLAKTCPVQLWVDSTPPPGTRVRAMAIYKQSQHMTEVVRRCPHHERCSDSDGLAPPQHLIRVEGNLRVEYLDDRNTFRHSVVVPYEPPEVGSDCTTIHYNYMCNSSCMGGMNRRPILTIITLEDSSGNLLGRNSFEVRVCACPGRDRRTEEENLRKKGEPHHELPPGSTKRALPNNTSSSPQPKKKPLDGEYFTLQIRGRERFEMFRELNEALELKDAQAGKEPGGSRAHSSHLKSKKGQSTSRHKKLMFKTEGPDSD

For `CC1COC(Cn2cncn2)(c2ccc(Oc3ccc(Cl)cc3)cc2Cl)O1` (stereo not drawn), the compound was classed as inactive in assay [1], in assay [4] and in assay [6]. Further, the AC50 in assay [2] is 71.1 µM (active); in assay [3] it was 66.3 µM (active); in assay [5] it was 90.3 µM (active); in assay [7], 8.51 µM (active).
Turning to `Oc1ccccc1-c1ccccc1`, the call in assay [1], in assay [2], in assay [3], in assay [4], in [5] and in assay [6] was inactive. Further, the outcome in [7] was inactive.
As for `C#CCOS(=O)OC1CCCCC1Oc1ccc(C(C)(C)C)cc1` (stereo not drawn), the result in assay [1], in assay [2], in assay [3], in assay [4], in assay [5] and in assay [6] was inactive. Moreover, the call in assay [7] and in assay [8] was inactive. Also, in [2], the AC50 is 70.4 µM (active).
As to `COC(=O)C=C(C)OP(=O)(OC)OC`, the result in assay [3], in assay [4], in [5], in assay [6], in assay [7] and in assay [8] was inactive.
Consider `CCON=C(CC)C1=C(O)CC(c2c(C)cc(C)cc2C)CC1=O` (stereo not drawn), for which the result in [1], in [2], in assay [3], in [4], in [5] and in assay [6] was inactive. Moreover, the result in assay [7] and in assay [8] was inactive.
As for `Cc1c(F)c(F)c(COC(=O)C2C(/C=C(\Cl)C(F)(F)F)C2(C)C)c(F)c1F` (stereo not drawn), the call in assay [1], in [2], in assay [4] and in assay [6] was inactive. For the same compound, the AC50 was 1.79 µM (active) in assay [7], 3.4 µM (active) in assay [8] and 3.05 µM (active) in assay [9].
`CCCN(CCC)c1c([N+](=O)[O-])cc(S(N)(=O)=O)cc1[N+](=O)[O-]`: the outcome in [6], in assay [7] and in assay [8] was inactive.
`CCOP(=S)(OCC)SCn1c(=O)oc2cc(Cl)ccc21`: the outcome in [2], in [3], in assay [4], in assay [5], in [6] and in assay [7] was inactive. Besides, the compound was classed as inactive in [8].
For `COc1nc(NC(C)C)nc(NC(C)C)n1`, the result in assay [3], in assay [5], in assay [6], in [7] and in assay [8] was inactive.
As to `CCc1nn(C)c(C(=O)NCc2ccc(C(C)(C)C)cc2)c1Cl`, the compound was classed as inactive in [1], in assay [6] and in assay [8]. Besides, the AC50 in assay [2] was 46.1 µM (active); in assay [4], 46.1 µM (active); in assay [5], 76.6 µM (active); in assay [7], 6 µM (active).
`COc1nc(C)nc(NC(=O)NS(=O)(=O)c2ccccc2Cl)n1`: the outcome in assay [10], in assay [4] and in assay [5] was inactive.
On to `CS/C(C)=N/OC(=O)N(C)SN(C)C(=O)O/N=C(\C)SC`, for which the result in assay [3], in [4], in [5], in [6], in assay [7] and in assay [9] was inactive. In addition, the AC50 in assay [8] is 24.4 µM (active).
With `CCOc1cc(Oc2ccc(C(F)(F)F)cc2Cl)ccc1[N+](=O)[O-]`, the call in assay [1], in [2], in assay [4], in assay [5], in assay [6] and in assay [7] was inactive. Besides, the outcome in assay [8] was inactive.
Consider `CNC(=S)S`, for which the outcome in assay [1], in assay [2], in [3], in assay [5], in assay [6] and in assay [7] was inactive. Also, in assay [8], the outcome was inactive.
On to `COP(N)(=O)SC` (stereo not drawn), for which the result in [1], in [3], in [4], in assay [6] and in [7] was inactive.
On to `CCCCNC(=O)n1c(NC(=O)OC)nc2ccccc21`, for which the AC50 in assay [10] is 15.9 µM (active) and 15.4 µM (active); in assay [3], 20.5 µM (active) and 12.3 µM (active); in assay [5], 11.9 µM (active) and 9.73 µM (active); in assay [7] it was 52.3 µM (active). For the same compound, the result in assay [2], in [6] and in assay [8] was inactive.
Turning to `C=CC1(C)OC(=O)N(c2cc(Cl)cc(Cl)c2)C1=O` (stereo not drawn), the compound was classed as inactive in assay [2], in assay [3], in assay [4], in [5], in assay [6] and in assay [7]. The outcome in assay [8] was inactive.
For the compound `COP(=S)(OC)Oc1nc(Cl)c(Cl)cc1Cl`, the result in assay [1], in assay [3], in [4], in assay [5], in [6] and in assay [7] was inactive. Moreover, the call in assay [8] was inactive.
Consider `CCNc1nc(Cl)nc(NCC)n1`, for which the compound was classed as inactive in assay [1], in assay [2], in assay [3], in assay [4], in assay [5] and in [6]. The compound was classed as inactive in assay [7] and in assay [8].
On to `CC(C)(C)c1ccc(CSc2cnn(C(C)(C)C)c(=O)c2Cl)cc1`, for which the outcome in assay [3], in assay [4], in assay [5], in assay [7] and in assay [8] was inactive. In assay [6], the AC50 was 25.1 µM (active).
Consider `COC(=O)C(C)Oc1ccc(Oc2ccc(Cl)cc2Cl)cc1` (stereo not drawn), for which the result in assay [10], in [2], in [3], in assay [6], in assay [7] and in assay [8] was inactive.
As to `Cc1cc(Cl)ccc1OCC(=O)O`, the compound was classed as inactive in assay [1], in assay [2], in [3], in assay [4], in assay [5] and in assay [6]. For the same compound, the compound was called inactive in assay [7] and in assay [8].
Turning to `O=C(Nc1ccccc1)Nc1ccnc(Cl)c1`, the call in assay [1], in assay [2], in [3], in assay [4], in assay [6] and in [7] was inactive. In addition, in assay [8], the compound was called inactive. Further, the AC50 in [5] was 41 µM (active).
As for `COc1cnc(OC)n2nc(NS(=O)(=O)c3c(OCC(F)F)cccc3C(F)(F)F)nc12`, the compound was classed as inactive in assay [1], in [4], in assay [5], in assay [6] and in assay [8].
Turning to `CCNc1nc(Cl)nc(NC(C)C)n1`, the outcome in [5], in assay [6], in assay [7] and in [8] was inactive.
As to `CC(C)C1(C)N=C(c2nc3ccccc3cc2C(=O)O)NC1=O` (stereo not drawn), the result in [2], in [3], in [5] and in [7] was inactive.
`N#Cc1nn(-c2c(Cl)cc(C(F)(F)F)cc2Cl)c(N)c1S(=O)C(F)(F)F` (stereo not drawn): the outcome in assay [1], in assay [2], in [3], in assay [4], in assay [5] and in assay [6] was inactive. In addition, the results for the AC50 in [7] and in [8] were 0.0235 µM (active) and 4.62 µM (active), respectively.
With `COc1ccc(C(c2ccc(OC)cc2)C(Cl)(Cl)Cl)cc1`, the call in assay [1], in assay [2], in assay [3], in assay [4], in assay [5] and in assay [6] was inactive. In addition, the call in assay [7], in assay [8] and in assay [9] was inactive.
On to `CCOC(=O)C(Cl)Cc1cc(-n2nc(C)n(C(F)F)c2=O)c(F)cc1Cl` (stereo not drawn), for which the compound was called inactive in assay [2], in assay [4], in assay [5] and in assay [6]. Besides, the AC50 in assay [7] is 1.27 µM (active); in assay [8] it was 4.23 µM (active).
